Compound activity from PubChem BioAssay.
Hits are enriched below; roughly 7.3% of the tested compounds scored in any of these assays.
SMN2 splice up = SMN2 splice variant enhancement; HEK293 SMN2-luciferase splicing reporter, luminescence, 30-36 h; Potency, µM (titrated, usually from 46.1 µM), inactives show at the highest dose activity change, positive = activation, usual class: activators; actives 2.8% (n = 210,000); AID 1458; further: % of control where 0% means no effect; nearly all actives have a fitted effect of over 55% in size
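HEK293 cells carry an SMN2 […]–luciferase reporter in which exon 7 inclusion puts luciferase in frame. Cells were plated 10-12 h before compound addition, then incubated 30-36 h at 37C. ONE-Glo luminescence was read; sodium butyrate at 4.5 mM final served as control.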
ELG1 genotoxic = inducers of genotoxicity in HEK293T ELG1-luciferase cells; HEK293T ELG1-luciferase reporter, luminescence, 16 h; AID 504466; Potency, µM (series often up to 46 µM), for the others: top-dose activity change, positive = activation, most hits filed as activators; actives 1.3% (n = 330,000); further: % of control where 0% means no effect; nearly all actives have a fitted effect of over 60% in size
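Luminescence read-out: rising ELG1-luciferase signal, reflecting elevated ELG1 protein under genetic stress, flags genotoxic compounds. Cells were treated for 16 hr at 37 °C before ONE-Glo detection.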
FLuc counter = counter-screen for miR-21 project: firefly luciferase inhibitors or activators. purified FLuc, Km substrates, luminescence inhibition. Potency, µM (series often up to 57.5 µM), for inactives: top-dose activity change, negative = inhibition, actives largely listed as inhibitors. actives 6.9% (n = 360,000);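 further: plate controls were vehicle for no effect and reference inhibitor for full effect; nearly all actives have a fitted effect of over 55% in size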
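Purified P. pyralis luciferase (10nM final) with 10uM D-luciferin and 10uM ATP (Km levels) in 50mM Tris acetate pH 7.5, 10mM Mg acetate, 0.01% Tween-20, 0.05% BSA; qHTS 6-point titration, ~60 µM downward; luminescence read.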
NPC1 promoter act = activators of NPC1 promoter | Huh7 NPC1 promoter luciferase reporter, 24 h | Potency, µM (titrated, usually from 9.22 µM), for inactives: top-dose activation, usual class: activators | actives 2.4% (n = 320,000); further: % of control where 0% means no effect; nearly all actives have a fitted effect of over 60% in size
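Luminescence from an NPC1 promoter-driven luciferase reporter in stably transfected Huh7 cells was measured after 24 h compound treatment at 37 °C, followed by 10 min ambient incubation with luciferase detection reagent.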
Rab9 prom act = Rab9 promoter activation. Huh7 Rab9 promoter-luciferase reporter, luminescence, 24 h. Potency, µM (top dose mostly 9.22 µM), inactives show top-dose activation, negative = inhibition, actives largely listed as activators. actives 2.8% (n = 320,000). AID 485297; further: % of control where 0% means no effect; nearly all actives have a fitted effect of over 60% in size
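Huh7 cells stably carrying Rab9 promoter–luciferase reporter, plated 1500 cells/well, compound added after 2 h and incubated 24 h at 37 °C; luciferase luminescence then read after 10 min with detection reagent.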
KinaseGlo FLuc = Kinase-Glo luciferase inhibition (counter-screen) | Q27757 | Kinase-Glo luciferase, ATP luminescence, 8 min | Potency, µM (top dose mostly 38.3 µM), inactives show at the top dose activity change, negative = inhibition, hits mostly inhibitors | actives 0.28% (n = 200,000); further: on the % scale 0 is the no-effect control and ±100 the full control effect; nearly all actives have a fitted effect of over 60% in size
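Recombinant Kinase-Glo luciferase, 10 uM ATP (linear range), luciferin; imidazole pH 7.2 / KCl / MgCl2 / Tween / BSA buffer; 8 min RT; luminescence.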
The depositor's hits bear a star; ? = inconclusive; . = no result given; [ ] = remark or other dose. The call rests on the fitted dose curve; in most records, active means well fitted curve in the direction sought with a large enough effect; inconclusive means small, poorly fitted or top-dose-only effect, or another doubt; inactive means no such curve, though single readings can be large; an effect the other way counts as inactive or inconclusive. Potency means the concentration at half of the fitted maximal effect.

SMILES	SMN2 splice up	ELG1 genotoxic	FLuc counter	NPC1 promoter act	Rab9 prom act	KinaseGlo FLuc
O=C(c1ccccc1)c1cc2ccccc2oc1=O	.	10%	-12%	16%	13%	.
C/C(=N\NC(=O)c1cc(Cl)ccc1O)c1ccc(Br)s1	4µM*	10%	6.7µM*	4µM*	3.5µM*	-1%
CCCCN(C)C(=O)c1cc2cc3ccc(OC)cc3nc2s1	6.3µM*	?	0.76µM*	0.5µM*	0.45µM*	?
Cc1ncc(/C=C2\C(=O)Nc3ccccc32)[nH]1	.	8%	?	?	15%	.
CC1(C(=O)O)COC(c2ccc(Cl)cc2)OC1 (stereo not drawn)	.	-1%	2%	-2%	-6%	.
Cc1ccc(C(=O)Nc2cc(-c3nc4cc(Cl)ccc4o3)ccc2C)c(C)c1	-8%	.	5%	.	.	.
CC(C)(C)c1ccc(-c2n[nH]c(=S)n2/N=C/c2ccncc2)cc1	19%	2%	11µM*	12%	25%	7%
CCOc1cc(C2C(C(=O)c3ccco3)=C(O)C(=O)N2CCc2ccccc2)ccc1O (stereo not drawn)	-1%	3%	4%	0%	-1%	-1%
N#Cc1c[nH]n2c(NC3CCCCC3)c(-c3ccc(F)cc3)nc12	.	.	-3%	.	.	.
O=C(O)c1ccc(N2C(=O)CC(N3C(=O)/C(=C/c4ccc(Cl)cc4)SC3=S)C2=O)cc1 (stereo not drawn)	.	-2%	17µM*	-1%	1%	.
CCOc1ccc2nc(SC3CC(=O)N(c4ccc(OC)cc4)C3=O)sc2c1 (stereo not drawn)	21%	9%	?	19%	?	-2%
CCOc1ccc(NC(=S)N2CCCC2)cc1	.	26%	-1%	-3%	1%	.
CCc1ccc(N(CC(=O)NC(C)(C)C)C(=O)CNC(=O)c2cccs2)cc1	.	-5%	2%	-6%	1%	.
O=C(c1ccc2nccnc2c1)N1CCN(Cc2ccc3c(c2)OCO3)CC1	-11%	-6%	0%	7%	4%	0%
COC(=O)c1c(NC(=S)NN2CCOCC2)sc2c1CCCC2	.	-4%	15µM*	-2%	-3%	.
Cn1c(SCn2nnc3ccccc3c2=O)nc2ccccc2c1=O	-24%	2%	-8%	-6%	-14%	1%
O=c1[nH]c2ccccc2c2nc3ccccn3c12	14%	?	17µM*	?	?	-16%
O=C(Cc1ccc2c(c1)OCCO2)c1c(O)cc(O)cc1O	11%	17%	27µM*	27%	?	-3%
Cc1cc(NS(=O)(=O)c2ccc(NC(=O)COc3ccc(Cl)cc3Cl)cc2)no1	.	11%	?	-3%	-2%	.
Cc1ccc(C(=O)COC(=O)c2cnccn2)cc1	4%	1%	6.7µM*	6%	2%	-5%
COC(=O)c1cccc(NC(=O)c2onc3c2CCCC3)c1	0.79µM*	0.82µM*	0.85µM*	0.4µM*	0.32µM*	?
COc1ccc2sc(N(CCCN(C)C)C(=O)c3nc4ccccc4s3)nc2c1	10%	4%	-11%	0%	12%	3%
CCOc1ccc(-n2nc3ccc(NC(=O)CC)cc3n2)cc1	.	17%	2.7µM*	?	?	.
O=C(Nc1nc2ccccc2[nH]1)c1ccc([N+](=O)[O-])cc1	2.5µM*	?	?	1µM*	0.56µM*	-21%
O=C(c1ccccc1)c1nnc(-c2ccncc2)o1	5%	1%	9.5µM*	-3%	2%	?
CCn1nc(NC(=O)c2ccccn2)c2cc3cc(C)ccc3nc21	19%	-1%	9.5µM*	18%	3%	-9%
COc1cc(/C=N/NC(=O)c2cccc(S(=O)(=O)N3CCCCC3)c2)cc(Br)c1O	-13%	0%	-4%	-8%	-7%	2%
COc1nc(-c2ccccc2)ccc1-c1noc(-c2ccco2)n1	13µM*	21µM*	8.5µM*	?	4µM*	-2%
